Screens (PubChem BioAssay)
KCNQ2 inh: rat KCNQ2 potassium channel inhibitors, primary screen, cell-based, CHO-K1, FluxOR thallium flux, B-score | AID 2156, 2009 | B-score at 10 µM | Potassium voltage-gated channel subfamily KQT member 2 (Rattus norvegicus), O88943 | 310,000 tested, 1.1% active | 20 min; hits give low values;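 active means fluorescence ratio B-score at most minus 3 library SDs, with starting brightness B-score within 2 library SDs, cut at about -5.5 in these data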
Target sequence (O88943 whole entry, looked up): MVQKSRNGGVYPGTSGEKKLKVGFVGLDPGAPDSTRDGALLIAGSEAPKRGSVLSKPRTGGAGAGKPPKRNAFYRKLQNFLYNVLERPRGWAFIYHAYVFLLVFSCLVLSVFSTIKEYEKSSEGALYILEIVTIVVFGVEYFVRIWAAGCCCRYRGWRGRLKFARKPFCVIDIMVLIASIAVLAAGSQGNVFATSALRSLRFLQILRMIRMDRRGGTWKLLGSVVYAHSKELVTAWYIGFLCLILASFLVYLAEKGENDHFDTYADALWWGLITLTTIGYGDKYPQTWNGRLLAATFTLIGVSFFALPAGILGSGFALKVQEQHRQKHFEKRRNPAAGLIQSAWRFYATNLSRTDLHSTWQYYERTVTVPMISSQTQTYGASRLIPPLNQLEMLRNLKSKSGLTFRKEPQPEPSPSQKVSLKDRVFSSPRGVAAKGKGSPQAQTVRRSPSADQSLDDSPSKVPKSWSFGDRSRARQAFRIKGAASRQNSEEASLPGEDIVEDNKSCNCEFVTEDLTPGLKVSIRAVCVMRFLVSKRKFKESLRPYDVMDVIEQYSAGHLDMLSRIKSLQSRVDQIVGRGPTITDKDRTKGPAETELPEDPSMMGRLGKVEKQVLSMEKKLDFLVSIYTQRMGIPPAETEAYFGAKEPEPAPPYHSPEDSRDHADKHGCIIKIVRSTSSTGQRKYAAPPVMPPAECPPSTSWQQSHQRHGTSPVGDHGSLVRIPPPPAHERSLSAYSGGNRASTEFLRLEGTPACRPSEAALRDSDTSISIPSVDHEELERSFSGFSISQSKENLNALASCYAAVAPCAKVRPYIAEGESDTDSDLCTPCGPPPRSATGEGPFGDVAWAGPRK
KCNQ2 pot: potentiators of rat KCNQ2 potassium channel | B-score at 10 µM | 310,000 tested, 0.54% active | AID 2239, 2010 | Potassium voltage-gated channel subfamily KQT member 2 (Rattus norvegicus), O88943 | CHO-K1 KCNQ2, FluxOR thallium flux fluorescence; hits give high values;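 active means fluorescence ratio B-score at least 3 SD of library B-scores, with initial fluorescence B-score within 3 of them, cut at about 5.3 in these data; same plate scores as AID 2156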;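 further: B-score of peak minus minimum over baseline fluorescence ratio after K+ and Tl+ stimulus; positive B-score means potentiation of KCNQ2 with more thallium influx and brighter signal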
* = called active by the depositor; i = inactive; / = no result given. Sampled rows, rich in hits. Any-hit rate of the full collection: about 1.6%.

SMILES | KCNQ2 inh | KCNQ2 pot
COc1ccc(NC(=O)N(Cc2cccnc2)Cc2ccccc2Cl)c(OC)c1 | -5.79* | -5.79
CCC(C)c1ccc(C(C)NC(=S)NCc2ccc(F)cc2)cc1 (configuration not stated) | i | 5.16
Cc1nn(C(C)(C)C)c(OC(=O)c2ccco2)c1Sc1ccccc1 | -6.11* | -6.11
Cc1ccccc1OCCNCC(C)O (configuration not stated) | i | /
Nc1cc(=O)[nH]n1C1CCCC1 | i | /
CN1CCN(c2nnc(-c3ccccc3)c(-c3ccccc3)n2)CC1 | i | 1.01
Cc1ccccc1NC(=O)c1cccc2c1C(=O)N(C1CCCCC1)C2 | i | /
CC1CCCCN1C(=O)CSCC(=O)Nc1nc(-c2cccs2)cs1 (configuration not stated) | i | /
COc1ccc(C2NC(C(=O)O)Cc3c2[nH]c2ccccc32)cc1CN1CCN(c2ccc(F)cc2)CC1 (configuration not stated) | -5.67* | -5.67
Cc1nc(NC(=S)NC(=O)c2cccs2)ccc1Br | i | 9.4*
O=C(/C=C\c1ccccc1)NCC(=O)N/N=C/c1ccc(O)cc1O | i | 0.71
O=C(Cn1cnc2c(cnn2-c2ccccc2)c1=O)NC1CCCC1 | i | /
COc1ccc(-c2csc(NCc3ccco3)n2)cc1C | i | /
CCn1nc(C(=O)Nc2ccc3nc(C)sc3c2)c2ccccc2c1=O | i | 1.19
O=c1[nH]c(CN2CCN(S(=O)(=O)c3ccc4ccccc4c3)CC2)nc2ccccc12 | i | /
S=C(Nc1ccccc1Cl)N1CCCC(c2ccccc2)=N1 | -6.51* | -6.51
CSc1ccc(S(=O)(=O)NCCOc2ccccc2C)cc1 | i | /
C[C@@H](C(=O)Nc1ccc2ccccc2c1)[C@H]1C[C@]1(C)[C@H](NC(=O)OCc1ccccc1)c1ccccc1 | -5.89* | -5.89
O=C1C(Cc2cccc([N+](=O)[O-])c2)S/C(=N/N=C/c2ccco2)N1c1ccccc1 (configuration not stated) | i | /
O=C(CN(Cc1ccco1)C(=O)Cn1nnc(-c2ccc(F)cc2)n1)NC1CCCC1 | i | 0.08
O=C(O)c1cccc(-n2nnnc2SCc2ccccn2)c1 | i | /
CC(C)(C)c1ccc(S(=O)(=O)/N=C2\C=C(NS(=O)(=O)c3ccccc3)C(=O)c3ccccc32)cc1 | -6.06* | -6.06
Cc1ccc(CNC(=O)NC2CCCCC2)cc1 | i | 5.14
CC(Oc1cccc(F)c1)c1ccnc2nc(/N=C/N(C)C)nn12 (configuration not stated) | i | /
COc1ccc(N(C)S(=O)(=O)c2cccc(C(=O)N3CCN(S(=O)(=O)c4ccc(C)cc4)CC3)c2)cc1 | i | 0.73
SMILES | KCNQ2 inh | KCNQ2 pot
CCCNC(=O)Cc1ccsc1 | -7.8* | -7.8
CC(=O)C(=Nc1cccc(Cl)c1)NNc1ccccc1C | i | /
Cc1cc(/C=C(/C#N)c2cccc(F)c2)c(C)n1-c1cccnc1 | -8* | -8
CCN(CC)CCNC(=O)c1cc(-c2ccco2)nc2ccccc12 | i | 0.72
C=CCN(c1ccccc1OC)S(=O)(=O)c1cccc(C(=O)OCC(=O)c2c[nH]c3ccccc23)c1 | i | 6.7*
CCN1/C(=C/c2ccc3cc(C)ccc3[n+]2CC)Sc2ccccc21 | i | /
Cc1ccc(NC(=O)NCC2CCN(Cc3cc(C)ccc3Cl)CC2)c(C)c1 | i | 4.81
CN(C)C(=O)c1c2c(nc3ccccc13)CCCC2 | i | 1.69
CS(=O)(=O)Cc1nc2ccccc2oc1=O | i | 0.9
CCOC(=O)c1ccccc1NC(=O)N1CCn2c(C)ccc2C1CC (configuration not stated) | -6.2* | -6.2
Cc1nc(NC(=O)c2cccc(Cl)c2)sc1C(=O)N1CCCCC1 | -7.47* | -7.47
COc1ccc(-c2nc(CS(=O)CC(=O)NC3CCC(C)CC3)c(C)o2)cc1OC (configuration not stated) | i | 0.26
CN(C)C(CNc1nnnn1-c1ccccc1)c1ccco1 (configuration not stated) | i | /
CCOC(=O)C1(CC2CC2)CCN(C(=O)c2cccnc2C)CC1 | -6.44* | -6.44
COc1ccccc1OCC(=O)NCCSCc1ccc(Cl)cc1 | -5.63* | -5.63
COc1ccc(C(CNC(=O)COc2cc(C)c(Cl)c(C)c2)N2CCCCC2)cc1 (configuration not stated) | -5.99* | -5.99
Cc1ccc(-c2nc3ccccc3c(=O)n2O)cc1 | i | 3.58
CC(C)C(CCNC(=O)CC(Cc1ccccc1)c1ccco1)c1ccco1 (configuration not stated) | -14* | -14
Cc1nc(N2CCN(c3ccccc3)CC2)nc2c1C(=O)CC(C)C2 (configuration not stated) | i | /
Fc1ccc2[nH]c3c(N4CCN(c5ccccc5)CC4)ncnc3c2c1 | i | 1.23
CN(C)C(=O)Cn1cnc2c(cnn2-c2ccc(F)cc2)c1=O | i | /
CCn1c(=O)cc(OCC(=O)N2CCN(c3ccc(F)cc3)CC2)c2ccccc21 | i | /
CC(NC(=O)CCc1nnc(C2(c3ccc(Cl)cc3)CCC2)o1)C1CC1 (configuration not stated) | i | 1.25
Cc1cccc(NC(=O)c2cc(NC(=O)C3CCCCC3C(=O)O)ccc2N2CCOCC2)c1 (configuration not stated) | i | 1.11
Cc1cccc(-c2noc(CN(C(=O)C34CC5CC(CC(C5)C3)C4)C(C)C)n2)c1 | -5.71* | -5.71
SMILES | KCNQ2 inh | KCNQ2 pot
Cc1cc(C)nc(SCCN2CCCCC2)n1 | i | /
COc1cc(-c2nnc(SCC(=O)N3c4ccccc4Sc4ccccc43)o2)cc(OC)c1OC | i | /
COc1ccc2nc(N=Nc3c(O)ccc4ccccc34)sc2c1 | i | 8.17*
COc1ccc(C(=O)NC(=S)Nc2ccc(CN3CCOCC3)cc2)cc1OC | i | /
COc1ccc(S(=O)(=O)NCc2cccnc2)cc1C | i | 0.74
O=C(COc1ccccc1)OC(C(=O)c1ccccc1)c1ccccc1 (configuration not stated) | i | 1.7
CC(=O)Nc1ccc(N/C=C/C(=O)c2ccc(C)cc2)cc1 | i | /
CC(C)(C)n1nnnc1C(c1ccc(C(F)(F)F)cc1)N(Cc1ccc(F)cc1)Cc1ccco1 (configuration not stated) | -6.54* | -6.54
COc1ccc([N+](=O)[O-])cc1/C=N/NC(=O)CNC(=O)C(c1ccccc1)c1ccccc1 | -6.06* | -6.06
Cc1cccc(-n2c(CNC(=O)c3ccc(S(=O)(=O)N4CCCC4)cc3)n[nH]c2=S)c1 | i | 0.78
COc1cc(C(=O)OCC(=O)c2c[nH]c3ccccc23)ccc1OCC(=O)N1CCOCC1 | i | /
Cc1cc(C)c(NC(=O)CN(c2ccccc2)S(=O)(=O)N(C)C)c(C)c1 | -5.61* | -5.61
